This is one part of a sample in which hits are shown more often than they occur.
BL2 CD40 inh: CD40 pathway inhibition in BL2 cells; inhibition, % at 10 µM; 83,000 tested, 0.94% active; AID 1053188; BL2 NF-kB luciferase reporter, CD40L-induced, 4 h;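 active = mean inhibition of at least 50% with a set share of replicates also reaching that level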;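 note: 0% = neutral control wells and 100% = IKK inhibitor VII at 50 µM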
Numbers without * were called inactive; ! = a repeat was not active; [ ] = dose if it differs, or a comment.

SMILES | BL2 CD40 inh
O=C(Nc1ccccc1)c1cn2ccccc2n1 | 69*
Cc1ccc(S(=O)(=O)N(C)C[C@@H]2OCCCC[C@H](C)Oc3ccc(NC(=O)Nc4ccccc4)cc3C(=O)N([C@H](C)CO)C[C@H]2C)cc1 | -12
O=C1CC(c2ccco2)Sc2nc3ccccc3n21 (stereo not given) | -124
C[C@@H]1CCCCO[C@@H](CN(C)C(=O)Nc2ccccc2)[C@@H](C)CN([C@@H](C)CO)C(=O)c2cc(NC(=O)Nc3ccc4c(c3)OCO4)ccc2O1 | -11
CNC[C@@H]1Oc2ccc(NC(=O)NC(C)C)cc2C(=O)N(C)C[C@H]1C | 4
N#C[C@@H]1[C@H](c2ccc(C#Cc3ccccc3F)cc2)[C@H](CO)N1C(=O)C1CCCC1 | 1
COc1ccc2c3c([nH]c2c1)[C@@H](CO)N(C)CC31CCN(C(=O)c2ccccc2F)CC1 | 5[25 µM]
CN1C(=O)c2cc(NC(=O)c3cnccn3)ccc2OC[C@H]2O[C@H](CC(=O)NCC3CC3)CC[C@@H]21 | -3
CC(C)NC(=O)N1CC[C@@H]2[C@@H](CO)N(C)c3ccc(Br)cc3[C@@H]21 | 2[25 µM]
CCN(Cc1ccccc1)S(=O)(=O)c1ccc(C(=O)N(CCCN(C)C)c2nc3cc4c(cc3s2)OCCO4)cc1 | 16
O=C1C(F)=CC(COC(c2ccccc2)(c2ccccc2)c2ccccc2)OC1n1cc(F)c(=O)[nH]c1=O (stereo not given) | 101*
CC(=O)Nc1nccc(-c2cc(-c3ccccc3)no2)n1 | -90
O=C(O)CCC/C=C/CC1COC(C(F)(F)F)OC1c1ccccc1O (stereo not given) | -5[25 µM]
CN(C)c1ncnc(N(C)C)c1[N+](=O)[O-] | -1
NC(=O)CCN1CCCCC1 | -5
O=C(C[C@H]1CC[C@@H]2[C@H](COC[C@H](O)CN2S(=O)(=O)c2ccccc2)O1)NCC1CCCCC1 | 1[25 µM]
C[C@H]1CN([C@@H](C)CO)C(=O)c2cccc(NS(=O)(=O)c3ccc(Cl)cc3)c2O[C@H]1CN(C)Cc1ccc(C(=O)Nc2ccccc2N)cc1 | -43[25 µM]
CNC[C@@H]1Oc2c(NS(=O)(=O)c3ccc(OC)cc3)cccc2C(=O)N([C@@H](C)CO)C[C@H]1C | -5
CO[C@@H]1CN(C)C(=O)c2cc(NC(=O)C3CCCCC3)ccc2OC[C@H](C)N(Cc2cccnc2)C[C@@H]1C | -7[25 µM]
COc1ccc(NC(=O)Nc2nc(C(N)CC(C)C)cs2)cc1 (stereo not given) | 2
COc1ccccc1-c1ccc([C@@H]2[C@@H](C#N)N(C(=O)NC3CCCC3)[C@@H]2CO)cc1 | -8
O=C(c1cc(-c2ccc(O)cc2)on1)N1CCCCCC1 | -45
Cc1cc(C)c2c(N)c(C(=O)NC3CC3)sc2n1 | -5
N#C[C@H]1[C@H](c2ccc(C#CC3CCCCC3)cc2)[C@H](CO)N1C(=O)Nc1ccc(F)cc1 | 51*[25 µM]
CN1C(=O)c2cc(NC(=O)c3ccc4c(c3)OCO4)ccc2OC[C@@H]2O[C@H](CC(=O)O)CC[C@@H]21 | 3[25 µM]
SMILES | BL2 CD40 inh
CCCNC(=O)[C@@H]1[C@@H](CO)[C@@H]2Cn3c(ccc(-c4ccccc4F)c3=O)[C@@H]2N1C(=O)C1CCC1 | -8[25 µM]
O=C1/C(=C\c2ccc(Cl)c(Cl)c2)CN(C(=O)CCN2CCOCC2)C/C1=C/c1ccc(Cl)c(Cl)c1 | 74*
O=S(=O)(c1ccc(F)cc1)N1CC[C@@H]2[C@H](CO)Nc3ccc(C#CC4CC4)cc3[C@@H]21 | 1
Cc1ccc(S(=O)(=O)N2C[C@@H]3N[C@H](C2)C3c2ccc(-c3cccc(C#N)c3)cc2)cc1 (stereo not given in full) | 21[25 µM]
CCCCCCCn1c2c(c(=N)c3ccccc31)CCC2 | 84*
CC(C)NC(=O)N1[C@@H](CO)[C@@H](c2ccccc2)C12CN(Cc1cc(F)cc(F)c1)C2 | 9[25 µM]
COc1cccc(S(=O)(=O)N2C[C@@H]3N[C@H](C2)C3c2ccc(/C=C/c3ccccc3)cc2)c1 (stereo not given in full) | 46*!
CO[C@H](CN(C)Cc1cc(F)ccc1F)[C@H](C)CN(C(=O)Nc1ccc(C(F)(F)F)cc1)[C@H](C)CO | 53*[25 µM]
Cc1cc(C(=O)COC(=O)c2ccc(Cl)c(S(N)(=O)=O)c2)c(C)n1CC1CCCO1 (stereo not given) | 18
COc1cccc(S(=O)(=O)N(C)C[C@H]2OCc3ccccc3-c3c(n(C)c4ccccc34)C(=O)N([C@@H](C)CO)C[C@H]2C)c1 | 61*[25 µM]
CO[C@@H]1CN(C)C(=O)c2ccc(NC(=O)C3CCCC3)cc2OC[C@@H](C)N(CC2CC2)C[C@H]1C | -5
CC(=O)N(C)C[C@@H]1Oc2ccc(NS(C)(=O)=O)cc2C(=O)N(C)C[C@@H]1C | -1
O=C1c2ccccc2CCC1CNCCc1ccc(O)cc1 (stereo not given) | 91*[25 µM]
O=C(c1cnccn1)N1CC(=O)N2[C@H](CO)[C@@H](c3ccc(C#CC4CC4)cc3)[C@@H]2C1 | -8[25 µM]
CO[C@@H]1CN(C)C(=O)c2cc(NC(=O)C3CCC3)ccc2OC[C@H](C)N(Cc2ccc(F)cc2)C[C@@H]1C | 0
CN(C)C(=O)c1cc2c(c(-c3cccc(C4=CCCCC4)c3)n1)[C@H](CCO)N(S(C)(=O)=O)C2 | 16[25 µM]
Cc1cccc(-c2ccc(C3[C@@H]4CN(C(=O)C5CCC5)C[C@H]3N4)cc2)c1 (stereo not given in full) | 14
C[C@@H]1CCCCO[C@H](CN(C)C(=O)Nc2ccc3c(c2)OCO3)[C@H](C)CN([C@@H](C)CO)C(=O)c2cc(NS(=O)(=O)c3cccs3)ccc2O1 | -10
COc1ccccc1OCC(=O)N1CCN(c2ccccc2OC)CC1 | 16
CCCCCCCCNc1ncnc2ccccc12 | 10
CC(C)NC(=O)Nc1ccc2c(c1)C(=O)N(C)[C@@H]1CC[C@H](CC(=O)NCc3ccc(F)cc3)O[C@H]1CO2 | 4[25 µM]
